An excerpt weighted towards active compounds, which were near 1.3% of everything screened.
Keap1-Nrf2 PPI: Keap1-Nrf2 protein-protein interaction inhibitors, primary screen, biochemical, fluorescence polarization, single point. inhibition, % at 9.4 µM. AID 504523, 2011. Keap1 Kelch-Nrf2 peptide fluorescence polarization, 1536-well. actives 0.15% (n = 340,000). Kelch-like ECH-associated protein 1 (Homo sapiens), Q14145; in the data active = inhibition above about 12%;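 also: human Keap1 Kelch domain with fluorescein labeled Nrf2 9mer peptide probe; 0% = neutral control wells and 100% = peptide positive control; higher means more block of Keap1 binding to Nrf2 peptide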
Target sequence (Q14145 whole entry, looked up, the tested form may be a part): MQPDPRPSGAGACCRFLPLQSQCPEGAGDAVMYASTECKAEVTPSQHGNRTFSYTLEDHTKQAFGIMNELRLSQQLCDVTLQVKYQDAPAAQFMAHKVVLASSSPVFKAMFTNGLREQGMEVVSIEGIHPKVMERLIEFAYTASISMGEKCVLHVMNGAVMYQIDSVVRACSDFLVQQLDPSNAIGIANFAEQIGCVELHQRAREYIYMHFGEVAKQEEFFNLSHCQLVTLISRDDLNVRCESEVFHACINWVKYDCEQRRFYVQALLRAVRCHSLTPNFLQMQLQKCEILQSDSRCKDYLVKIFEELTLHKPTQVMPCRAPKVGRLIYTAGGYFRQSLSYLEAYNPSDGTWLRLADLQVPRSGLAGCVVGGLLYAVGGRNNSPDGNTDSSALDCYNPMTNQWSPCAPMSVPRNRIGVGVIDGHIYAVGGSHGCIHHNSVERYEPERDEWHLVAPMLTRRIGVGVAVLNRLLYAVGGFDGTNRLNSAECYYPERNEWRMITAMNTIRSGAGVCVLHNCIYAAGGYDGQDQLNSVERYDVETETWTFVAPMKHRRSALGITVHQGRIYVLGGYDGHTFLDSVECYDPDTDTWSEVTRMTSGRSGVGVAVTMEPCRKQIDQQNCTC
cardiac RTF act: cardiac RTF calcium sensitivity activators, primary screen, biochemical, IANBD-TnC fluorescence, EC20 calcium. activation, % at 7.2 µM. IANBD-labeled TnC RTF fluorescence at EC20 calcium; 0% EC20 calcium, 100% full calcium. actives 0.24% (n = 340,000). AID 493008, 2010;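 active = activation above the mean over all tested compounds plus 3 SD, cut at about 30% in these data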;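 also: rise in fluorescence read as greater calcium sensitivity of cardiac thin filaments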
E coli Lon inh: inhibitors of E. coli Lon protease, primary screen, biochemical, fluorescence polarization. purified E. coli Lon protease. AID 602123, 2011. actives 0.42% (n = 360,000). inhibition, % at 7.94 µM. P0A9M0; in the data active = inhibition above about 13%, passing the limit was not always enough;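 also: 0% = enzyme with probe and DMSO and 100% = no enzyme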
LANA DNA inh: inhibitors of KSHV C-LANA binding to DNA, primary screen, biochemical, fluorescence polarization, FAM-LBS DNA, MBP-C-LANA, single point; AID 504423, 2011; actives 0.078% (n = 340,000); inhibition, % at 9 µM;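 active = highest replicate inhibition at or above 60% at 9 µM, even if other replicates fall short; inactive = all replicates below 60% inhibition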;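 also: 0% = neutral control wells and 100% = 4 µM acridine orange control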
Cardiac RTF inh: cardiac RTF calcium sensitivity inhibitors, primary screen, biochemical, IANBD-TnC fluorescence, EC70 calcium; Troponin I, cardiac muscle (Homo sapiens) + Troponin T, cardiac muscle (Homo sapiens) + …; IANBD-labeled cardiac RTF, Ca2+ fluorescence; inhibition, % at 7.15 µM; actives 0.12% (n = 340,000); AID 493244, 2011;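 active = inhibition above the mean inhibition of all tested compounds plus 3 SD, cut at about 17% in these data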;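 also: assay run at fixed EC70 calcium of 1.6 mM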
LANA-H2A inh: blockers of LANA interaction with H2A/H2B – biochemical, FP readout, HTS, primary screen; cell-free LANA-H2A/H2B peptide, fluorescence polarization; inhibition, % (test concentration not listed); Protein LANA1 (Human herpesvirus 8 type P (isolate GK18)), Q9QR71; actives 0.6% (n = 320,000); in the data active = inhibition mostly above about 10%, no sharp cut-off; inactive = mostly below about 6.7%
* marks the source's active call; other numbers are inactive results; ! = not confirmed by another sample.

Results for COc1cc([N+](=O)[O-])ccc1NC(=O)CN1CCOCC1 ?
Keap1-Nrf2 PPI: -3.5; cardiac RTF act: -2.5; E coli Lon inh: 2.2; LANA DNA inh: 0.4; Cardiac RTF inh: -7.0; LANA-H2A inh: 2.4

Results for Clc1ccc(OCCN2CCOCC2)cc1Cl ?
Keap1-Nrf2 PPI: 3.6; cardiac RTF act: -2.5; E coli Lon inh: -3.6; LANA DNA inh: -0.7; Cardiac RTF inh: 0.7; LANA-H2A inh: 17.0*

How did Nc1c(N(Cc2ccccc2)C(=O)COc2ccc([N+](=O)[O-])cc2)c(=O)[nH]c(=O)n1Cc1ccccc1 do in these assays?
Keap1-Nrf2 PPI: -4.3; cardiac RTF act: 0.6; E coli Lon inh: -3.2; LANA DNA inh: 0.0; Cardiac RTF inh: -6.5

Results for O=S(=O)(NCC(c1cccnc1)N1CCN(Cc2ccccc2)CC1)c1cc(F)ccc1F (stereo unspecified) ?
Keap1-Nrf2 PPI: -1.2; cardiac RTF act: 1.9; E coli Lon inh: -12.4; LANA DNA inh: -1.2; Cardiac RTF inh: 1.6; LANA-H2A inh: -1.5

What do the screens show for `CCOc1ccc(CCNC(=O)COC(=O)c2nn(C)c(=O)c3ccccc23)cc1OCC`?
Keap1-Nrf2 PPI: -0.1; cardiac RTF act: -0.9; E coli Lon inh: -14.3; LANA DNA inh: 1.0; Cardiac RTF inh: -7.9; LANA-H2A inh: 12.2*

What do the screens show for `CCC(=O)Nc1ccc(C(=O)COC(=O)Cc2ccsc2)cc1`?
Keap1-Nrf2 PPI: -6.6; cardiac RTF act: -0.9; E coli Lon inh: 14.2; LANA DNA inh: 1.2; Cardiac RTF inh: -3.8; LANA-H2A inh: 17.7*

What do the screens show for `CCCCC(CC)COC(=O)C(C#N)=C(c1ccccc1)c1ccccc1` (stereo unspecified)?
Keap1-Nrf2 PPI: -0.3; cardiac RTF act: 2.9; E coli Lon inh: 2.5; LANA DNA inh: 0.5; Cardiac RTF inh: -0.6; LANA-H2A inh: 14.9*

Results for COc1ccc(C)cc1NC(=O)C(Sc1nnc(-c2ccncc2)n1-c1ccc(Cl)cc1)c1ccccc1 (stereo unspecified) ?
Keap1-Nrf2 PPI: -6.8; cardiac RTF act: -2.3; E coli Lon inh: 5.0; LANA DNA inh: -0.2; Cardiac RTF inh: 1.5; LANA-H2A inh: 5.7

Results for CC(=O)c1ccc(S(=O)(=O)N(C)CCCC(=O)N(C)Cc2c(F)cccc2Cl)cc1 ?
Keap1-Nrf2 PPI: -7.2; cardiac RTF act: -3.6; E coli Lon inh: -9.6; LANA DNA inh: -0.6; Cardiac RTF inh: -12.2; LANA-H2A inh: 57.6*

How did O=C(c1cccc(Br)c1)N1CCCc2ccccc21 do in these assays?
Keap1-Nrf2 PPI: 1.5; cardiac RTF act: -4.2; E coli Lon inh: 7.6; LANA DNA inh: -1.3; Cardiac RTF inh: 6.3; LANA-H2A inh: -15.8

Results for O=C(CNS(=O)(=O)c1ccccc1Br)OCC(=O)N1CCc2ccccc21 ?
Keap1-Nrf2 PPI: 1.0; cardiac RTF act: 0.4; E coli Lon inh: -0.1; LANA DNA inh: 0.2; Cardiac RTF inh: -3.6; LANA-H2A inh: 0.5

Results for COc1cc2c(cc1NC(=O)C(C)OC(=O)c1ccc(S(=O)(=O)Nc3ccccc3Cl)cc1)oc1ccccc12 (stereo unspecified) ?
Keap1-Nrf2 PPI: -0.3; cardiac RTF act: 4.6; E coli Lon inh: -4.1; LANA DNA inh: -1.4; Cardiac RTF inh: -7.1; LANA-H2A inh: -4.1

What do the screens show for `O=C(NCC(=O)N(Cc1ccccc1)C(C(=O)NC1CCCC1)c1cccnc1)c1ccco1` (stereo unspecified)?
Keap1-Nrf2 PPI: -3.9; cardiac RTF act: 4.1; E coli Lon inh: 3.9; LANA DNA inh: -2.7; Cardiac RTF inh: -2.1; LANA-H2A inh: -4.0

What do the screens show for `O=C(/C=C/c1cccs1)Nc1nc(-c2ccccc2)cs1`?
Keap1-Nrf2 PPI: 0.6; cardiac RTF act: 0.1; E coli Lon inh: 3.6; LANA DNA inh: 0.1; Cardiac RTF inh: 10.8; LANA-H2A inh: 2.5

What do the screens show for `CCN(CC)c1ccc(/C=C/C(=O)C2C(=O)C=C(C)OC2=O)cc1` (stereo unspecified)?
Keap1-Nrf2 PPI: -155.3; cardiac RTF act: 128.4*; E coli Lon inh: -244.0; LANA DNA inh: -30.9; Cardiac RTF inh: -122.0; LANA-H2A inh: -10.2

What do the screens show for `Cc1cccc(C(=O)Nc2nnc(SCC(=O)NCc3ccco3)s2)c1`?
Keap1-Nrf2 PPI: -2.6; cardiac RTF act: -3.6; E coli Lon inh: 0.0; LANA DNA inh: 0.4; Cardiac RTF inh: 6.0; LANA-H2A inh: 3.2

Results for COc1cc(OC)c(OC)cc1NC(=O)CC1COc2ccccc2O1 (stereo unspecified) ?
Keap1-Nrf2 PPI: 0.8; cardiac RTF act: 1.2; E coli Lon inh: 2.9; LANA DNA inh: -0.8; Cardiac RTF inh: -1.4; LANA-H2A inh: -1.0

What do the screens show for `Cc1cc(C(=O)Nc2c(C)nn(Cc3ccc(F)cc3)c2C)on1`?
Keap1-Nrf2 PPI: -2.0; cardiac RTF act: 7.3; E coli Lon inh: -3.8; LANA DNA inh: -0.8; Cardiac RTF inh: 2.8; LANA-H2A inh: 0.6

How did CCN(CC)CC(=O)Nc1ccc(C)cc1C(=O)c1ccccc1 do in these assays?
Keap1-Nrf2 PPI: -3.2; cardiac RTF act: 1.3; E coli Lon inh: 4.6; LANA DNA inh: -0.3; Cardiac RTF inh: -7.4; LANA-H2A inh: -5.5

Results for COc1ccc(NC(=O)CCc2ccccc2)cc1NC(=O)c1ccco1 ?
Keap1-Nrf2 PPI: -2.9; cardiac RTF act: -1.8; E coli Lon inh: -5.6; LANA DNA inh: -1.0; Cardiac RTF inh: -2.7; LANA-H2A inh: 28.2*

What do the screens show for `COc1ccc(-c2nc3c(=O)n(C)c(=O)[nH]c3n2CCc2ccccc2)cc1`?
Keap1-Nrf2 PPI: -4.2; cardiac RTF act: -2.1; E coli Lon inh: -3.6; LANA DNA inh: 1.1; Cardiac RTF inh: -12.6; LANA-H2A inh: 19.6*!

How did CSC1=NSC2=NC(=O)/C(=C/c3coc4ccc(O)cc4c3=O)C(=N)N12 do in these assays?
Keap1-Nrf2 PPI: -155.9; cardiac RTF act: 177.3*; E coli Lon inh: -383.9; LANA DNA inh: 22.2; Cardiac RTF inh: -222.9; LANA-H2A inh: -8.5

Results for Cc1cccc(C)c1NC(=O)CN(C)C(=O)c1ccc2c(=O)n3c(nc2c1)CCC3 ?
Keap1-Nrf2 PPI: 0.6; cardiac RTF act: -3.8; E coli Lon inh: -20.1; LANA DNA inh: -0.4; Cardiac RTF inh: 1.2; LANA-H2A inh: 15.1*

Results for COC(=O)Cc1nnc(NC(=O)C(C)C)s1 ?
Keap1-Nrf2 PPI: -5.5; cardiac RTF act: 0.5; E coli Lon inh: -0.9; LANA DNA inh: 1.1; Cardiac RTF inh: -5.3; LANA-H2A inh: -7.5

How did C=CCn1c(=O)/c(=C/c2cc(OC)c(OC)c(OC)c2)s/c1=C(/C#N)c1nc2ccccc2n1C do in these assays?
Keap1-Nrf2 PPI: 29.9*; cardiac RTF act: 36.7*; E coli Lon inh: 0.8; LANA DNA inh: 28.6; Cardiac RTF inh: 0.7; LANA-H2A inh: 2.3

Screening results from PubChem BioAssay.
